# In all, about 35,000 sequences were measured (“fluorescence intensity (a.u.)”: median about 10,000, highest 2% from about 52,000 on). The full list was thinned out, with the highest values kept by preference.
# Molecular target: T1, OsWOX13 (Oryza sativa, UniProt Q5QMM3 1-267)
# T1 sequence: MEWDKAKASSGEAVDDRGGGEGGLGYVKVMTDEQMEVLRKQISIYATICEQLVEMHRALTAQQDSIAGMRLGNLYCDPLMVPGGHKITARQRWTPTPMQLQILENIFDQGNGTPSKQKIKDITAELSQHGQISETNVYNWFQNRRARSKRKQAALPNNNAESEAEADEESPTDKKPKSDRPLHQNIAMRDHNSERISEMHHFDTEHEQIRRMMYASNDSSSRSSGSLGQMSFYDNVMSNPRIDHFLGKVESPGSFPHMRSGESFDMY
# Assay: protein-binding microarray (RPBM); PBS, 2% BSA, 51.3 ng/ul salmon testes DNA, 50 uM zinc acetate, 200 nM TF, 25 C, 1 h; high values mean tight binding
# Conditions: protein: recombinant; tags: N-terminal polyhistidine and DsRed monomer fusion (pET32a); label: CyDye5-dUTP incorporated in the synthesized complementary strand; 3' TTTTT single-stranded linker to array surface; dsDNA, one strand shown
# In short: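 For the binding signal, per-feature fluorescence intensity was read in arbitrary units on an Axon 4000B scanner. Before scanning, a 2% BSA-blocked custom Agilent array made double-stranded with Cy5-dUTP was washed after 1 h at 25 °C with 200 nM protein and 50 µM zinc acetate. The proteins were Ni–NTA-purified transcription factors with N-terminal polyhistidine and DsRed fusions, expressed in E. coli BL21-CodonPlus.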
row,Sequence,binding signal
1,TCATAACTAATATTTAAATGGTATTTGAACATCCCATGGACGGAGTCACCTAGTGCAG,9720 fluorescence intensity (a.u.)
2,GAAACGTGATTCAAATGATTATTCAGGTACAATAATCTTACGGAGTCACCTAGTGCAG,8070 fluorescence intensity (a.u.)
3,TATAATTACATTGTAACTGTATTGTAAATACATTTTAATTCGGAGTCACCTAGTGCAG,5830 fluorescence intensity (a.u.)
4,TGGATTAAACTAATTTACTGATAAGGTGCGTACAAAATTGCGGAGTCACCTAGTGCAG,9850 fluorescence intensity (a.u.)
5,TTCATAATTAGCACATGTTTACTGTGGTATCACATGGACTCGGAGTCACCTAGTGCAG,25200 fluorescence intensity (a.u.)
6,CTGTAATCTTGCTGATTGAATTCTATTTTGATGTGCAGAGCGGAGTCACCTAGTGCAG,44800 fluorescence intensity (a.u.)
7,TGCTAATGATGGATTAATTAGGCTTAATAAATTCGTCTCGCGGAGTCACCTAGTGCAG,54700 fluorescence intensity (a.u.)
8,ATAATATATGATTAATTAAGTTTTAATTATTACAAACTTGCGGAGTCACCTAGTGCAG,37000 fluorescence intensity (a.u.)
9,TCTCTGTGATTGAAACCTTGTCTCTGAAATGCTTGAGGGCCGGAGTCACCTAGTGCAG,55400 fluorescence intensity (a.u.)
10,AAAATAGTTAATACTCAATTAATCATGAGCTAATGGCTCACGGAGTCACCTAGTGCAG,9240 fluorescence intensity (a.u.)
11,GTCATAATTTGAAATTCAAATTTAAACTATTCAAACAAAGCGGAGTCACCTAGTGCAG,23300 fluorescence intensity (a.u.)
12,ACGGTAATTAACGTTGATTACCATAATTAGCGGCGCATTGCGGAGTCACCTAGTGCAG,65200 fluorescence intensity (a.u.)
13,TTATTAATTATCATATTAGTAGTAGTAGTAGTAGCTAGGCCGGAGTCACCTAGTGCAG,34100 fluorescence intensity (a.u.)
14,ACAAATTAGCTATTATATTGGCTATAGATGATTTGGAGTACGGAGTCACCTAGTGCAG,42300 fluorescence intensity (a.u.)
15,TCACAATAGATAATTTATTCACTGAAAATTTTAGTTTTGGCGGAGTCACCTAGTGCAG,11100 fluorescence intensity (a.u.)
16,TCTAAATTTAACTTGCATCACATTAGTTCTGGAAAGAGCACGGAGTCACCTAGTGCAG,12200 fluorescence intensity (a.u.)
17,TATAATTGATGTACATCGATGATTAATTCTCTAACAGATCCGGAGTCACCTAGTGCAG,62300 fluorescence intensity (a.u.)
18,AGTGATTAATTCATTCCAAAAGACAGTAGCGACATCTATTCGGAGTCACCTAGTGCAG,20300 fluorescence intensity (a.u.)
19,TATTCAATAACTAAATTAATGCCTGATTTACGTTGTTCGTCGGAGTCACCTAGTGCAG,17400 fluorescence intensity (a.u.)
20,ACATTAATGATTAGAGACTATATTGTCTCTAACTGTTGTACGGAGTCACCTAGTGCAG,39900 fluorescence intensity (a.u.)

row,Sequence,binding signal
1,GCTCTAAGGGTGGGTTTTGATGGGAGGTTTTGGATGGATACGGAGTCACCTAGTGCAG,6370 fluorescence intensity (a.u.)
2,TTTAGATTGCTAAACACACATGTATATATAAGTTTTATTTCGGAGTCACCTAGTGCAG,5900 fluorescence intensity (a.u.)
3,GTAATTTATATTGAAATGCAATTACTTCCTCCGTTTCACCCGGAGTCACCTAGTGCAG,21800 fluorescence intensity (a.u.)
4,AATTTACGATTGATTATTCATTCAGTGAGGCGCATGCGGTCGGAGTCACCTAGTGCAG,32700 fluorescence intensity (a.u.)
5,CTGATTGGCCATGAGTCCAGAGATAGCATTGAACACAGGACGGAGTCACCTAGTGCAG,32400 fluorescence intensity (a.u.)
6,CTTAATTAATAGGGTATTAATAACCTCCCTAAAGTCATTGCGGAGTCACCTAGTGCAG,60200 fluorescence intensity (a.u.)
7,GTGCTAATATAATTTAAATAACTAGTTTGACGGACAAATCCGGAGTCACCTAGTGCAG,10800 fluorescence intensity (a.u.)
8,GTGCTGTGATTGGCCGCGCGGGATTTCCTGGGCGGGCGGGCGGAGTCACCTAGTGCAG,22600 fluorescence intensity (a.u.)
9,AAAATTCATGATTGATTTTGTAGTGGATCAACCTTGCCAACGGAGTCACCTAGTGCAG,52400 fluorescence intensity (a.u.)
10,TCACAAAATAATTAACTTTAAAATTAAATTTTAGCAGCAGCGGAGTCACCTAGTGCAG,15100 fluorescence intensity (a.u.)
11,ATGAATCTAGTCAGATTGGCCAATTTGATTTGTTTTACTCCGGAGTCACCTAGTGCAG,9360 fluorescence intensity (a.u.)
12,CAATGACTGATTACTGTGTTGATAGAATTTCATATACATTCGGAGTCACCTAGTGCAG,34300 fluorescence intensity (a.u.)
13,ATTTGATTTAAAACCTCAGTTTTCGATTGAGAGAAAATATCGGAGTCACCTAGTGCAG,4350 fluorescence intensity (a.u.)
14,TTTTATCTCACCAATCAATTTAATTTCTTTATTTATTTTCCGGAGTCACCTAGTGCAG,6870 fluorescence intensity (a.u.)
15,CATTAAGAGTGATTGAATCTTGTTCTAAACATTAACTTTTCGGAGTCACCTAGTGCAG,26300 fluorescence intensity (a.u.)
16,GGTTAATTATGCGAAAGAGAATCTTAATCCCAGGGGCTTTCGGAGTCACCTAGTGCAG,17600 fluorescence intensity (a.u.)
17,TTATTTGACACAATGCGATTGAATTGGGGTGCAGGAGTATCGGAGTCACCTAGTGCAG,6780 fluorescence intensity (a.u.)
18,GTAAATTGTTTACTATCGAATGTACATGCTATATATATTGCGGAGTCACCTAGTGCAG,20400 fluorescence intensity (a.u.)
19,TATAATTGACATGCAATTATAATAACGTGGGTTAAATATACGGAGTCACCTAGTGCAG,33800 fluorescence intensity (a.u.)
20,AAAGTTTGGATTTTGATTGAAATTGAAGATGATGTGACTGCGGAGTCACCTAGTGCAG,26700 fluorescence intensity (a.u.)

row,Sequence,binding signal
1,TATTAATTTGTAATTAATATTGAATAACGCTGCGTGAGTACGGAGTCACCTAGTGCAG,45900 fluorescence intensity (a.u.)
2,TGTTAATCTTGCTGATTTTGTTATTGATTTTAATGCTATGCGGAGTCACCTAGTGCAG,17300 fluorescence intensity (a.u.)
3,TCCGATTGATTACCTTCTATAAATACCTCACCCCACCCCTCGGAGTCACCTAGTGCAG,57600 fluorescence intensity (a.u.)
4,CTGATTAGTGATTTATTTAATTTGAGGAATCATTTTGGCACGGAGTCACCTAGTGCAG,64900 fluorescence intensity (a.u.)
5,CATTGATTGGCCAGCCGAGGTCTAGCCTCAACCTAGCGTGCGGAGTCACCTAGTGCAG,54800 fluorescence intensity (a.u.)
6,AGCCCCTAAGCCAATCAATTAGCAGGCATCTTTACTCCTACGGAGTCACCTAGTGCAG,18500 fluorescence intensity (a.u.)
7,CAATTATCAATCAGTCTGAAATCTTGCATTTGCATTTGCACGGAGTCACCTAGTGCAG,22400 fluorescence intensity (a.u.)
8,CTTAATTAATATAATCGGCAGGAGCTCACTGTTTGTTAACCGGAGTCACCTAGTGCAG,52800 fluorescence intensity (a.u.)
9,CTGATGTGATTACGTCTATCCAGTATAATCCCTCTGGTTTCGGAGTCACCTAGTGCAG,31700 fluorescence intensity (a.u.)
10,ACCCAGTAATTTCCAAATCTAAAGATAGGAGATTTTAGGACGGAGTCACCTAGTGCAG,6740 fluorescence intensity (a.u.)
11,TATTGATTAAACATAATGGTCTCACAATATTTTAGTTACCCGGAGTCACCTAGTGCAG,27300 fluorescence intensity (a.u.)
12,TTATGGCTAATCATGAACTAATTAGACTCAAAAGATTCGTCGGAGTCACCTAGTGCAG,23700 fluorescence intensity (a.u.)
13,CCTCGCGCGCAGATAATTATCACAACTTATGGGGAGCTTGCGGAGTCACCTAGTGCAG,3290 fluorescence intensity (a.u.)
14,TGATGATTGGTTTCTTGGCCAATGGTTTGGTTGTTGTTTTCGGAGTCACCTAGTGCAG,23100 fluorescence intensity (a.u.)
15,AACTTAATTTGATAAGAAAATTTAGTGGAGTCACCACAAGCGGAGTCACCTAGTGCAG,44100 fluorescence intensity (a.u.)
16,AGAGATCGAGATTGACACACAACGTGGTTCACGCGTGCGCCGGAGTCACCTAGTGCAG,23100 fluorescence intensity (a.u.)
17,GAGCCTAATTACGCCATGATTTGACAATGTGGTGCTACAGCGGAGTCACCTAGTGCAG,39300 fluorescence intensity (a.u.)
18,GGGATTGGTTGAGAAAATAAAACAGATATATAAGTTTATCCGGAGTCACCTAGTGCAG,3160 fluorescence intensity (a.u.)
19,TGGATTAATTTCTCCTCTTCTCTTCCTCCCGTTTATAATACGGAGTCACCTAGTGCAG,6370 fluorescence intensity (a.u.)
20,ATTAATTAATTAGTCGGCCAACCTAGCTGTTGACTGGGAACGGAGTCACCTAGTGCAG,55900 fluorescence intensity (a.u.)

# From PMC7819943, “Rice protein-binding microarrays: a tool to detect cis-acting elements near promoter regions in rice”
